What all share (design): scale not given: direction of the effect not stated beside the values
The target in assay [1] is Protein translocase subunit SecA (Escherichia coli (strain K12)) (UniProt P10408). As to the kind of experiment: Assay to Identify E. coli SecA ATPase Inhibitors. In kind it is functional. To be noted: 30 µM.
Assay [2] has as its target T1, Ubiquitin-activating enzyme e1, putative (Leishmania donovani (strain BPK282A1)) (UniProt E9BSI1).
T1 sequence (whole entry): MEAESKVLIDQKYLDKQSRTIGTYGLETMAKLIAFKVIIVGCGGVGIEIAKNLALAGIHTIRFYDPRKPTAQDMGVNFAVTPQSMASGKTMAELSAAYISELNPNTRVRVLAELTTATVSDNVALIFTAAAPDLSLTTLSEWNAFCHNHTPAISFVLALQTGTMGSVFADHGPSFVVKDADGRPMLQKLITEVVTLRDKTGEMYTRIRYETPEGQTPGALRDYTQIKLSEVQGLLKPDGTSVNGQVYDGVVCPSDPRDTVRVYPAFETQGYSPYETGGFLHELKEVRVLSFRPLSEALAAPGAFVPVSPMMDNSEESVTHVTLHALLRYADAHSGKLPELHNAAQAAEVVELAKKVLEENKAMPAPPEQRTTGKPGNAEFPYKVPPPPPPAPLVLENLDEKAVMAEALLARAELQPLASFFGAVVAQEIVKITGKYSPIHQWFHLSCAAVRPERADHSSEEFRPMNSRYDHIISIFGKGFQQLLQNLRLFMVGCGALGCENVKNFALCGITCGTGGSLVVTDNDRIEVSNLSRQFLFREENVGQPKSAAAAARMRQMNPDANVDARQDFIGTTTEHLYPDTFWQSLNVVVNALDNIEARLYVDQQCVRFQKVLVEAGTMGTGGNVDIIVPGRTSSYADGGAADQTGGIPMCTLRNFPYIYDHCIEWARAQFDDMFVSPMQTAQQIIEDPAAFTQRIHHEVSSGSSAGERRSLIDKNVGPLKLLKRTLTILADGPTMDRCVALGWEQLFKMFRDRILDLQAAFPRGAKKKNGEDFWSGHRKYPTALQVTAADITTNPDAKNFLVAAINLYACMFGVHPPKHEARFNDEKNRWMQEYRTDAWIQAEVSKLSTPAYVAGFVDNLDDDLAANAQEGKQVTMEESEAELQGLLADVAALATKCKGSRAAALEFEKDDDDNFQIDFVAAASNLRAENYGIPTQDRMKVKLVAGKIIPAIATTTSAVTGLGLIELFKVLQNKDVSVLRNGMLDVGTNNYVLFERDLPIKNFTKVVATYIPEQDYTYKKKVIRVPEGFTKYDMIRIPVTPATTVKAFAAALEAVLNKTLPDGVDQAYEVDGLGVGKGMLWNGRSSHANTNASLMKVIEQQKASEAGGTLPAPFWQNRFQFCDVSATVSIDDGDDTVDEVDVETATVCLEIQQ
Put plainly: Leishmania donovani Ubiquitin Activating Enzyme (LdE1). It is filed as functional. To be noted: 30 µM.

Assay [3] has as its target AMP-activated protein kinase, AMPK (Homo sapiens) (UniProt P54646+O43741+P54619+Q9UGJ0+Q9Y478+Q13131+Q9UGI9). Put plainly: AMP-dependent Kinase enzyme assay. An in vitro enzyme assay that detects ADP turnover that is directly proportional to AMPK activity. This uses naive AMPK that is activated during the assay with MK-8722. It is filed as functional. As to conditions: 30 µM.

The target in assay [4] is Sialic acid-binding Ig-like lectin 9 (Homo sapiens) (UniProt Q9Y336). Put plainly: Hs-Siglec9 ALPHAscreen SOP 20170721. To be noted: 10 µM.
Sialic acid-binding Ig-like lectin 9 (Homo sapiens), sequence (Q9Y336 whole entry): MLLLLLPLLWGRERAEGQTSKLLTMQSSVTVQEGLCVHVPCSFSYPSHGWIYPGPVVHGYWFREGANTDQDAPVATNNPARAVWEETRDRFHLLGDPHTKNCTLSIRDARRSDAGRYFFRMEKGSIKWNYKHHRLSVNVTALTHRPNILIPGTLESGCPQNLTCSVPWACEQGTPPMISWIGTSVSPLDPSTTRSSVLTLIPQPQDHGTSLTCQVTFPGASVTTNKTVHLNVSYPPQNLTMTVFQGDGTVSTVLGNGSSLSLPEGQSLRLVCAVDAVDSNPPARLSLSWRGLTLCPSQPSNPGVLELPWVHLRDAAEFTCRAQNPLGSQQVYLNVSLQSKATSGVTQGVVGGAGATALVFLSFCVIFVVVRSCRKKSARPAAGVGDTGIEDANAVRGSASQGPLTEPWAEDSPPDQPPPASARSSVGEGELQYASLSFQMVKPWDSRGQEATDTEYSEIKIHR
For assay [5], the system named is Trypanosoma cruzi. As to the kind of experiment: Trypanosoma cruzi phosphomannomutase and mannose-1-phosphate guanylyltransferase assay. It is filed as functional. To be noted: 10 µM.
In assay [6] the target is T2, Arginase-2, mitochondrial (Homo sapiens) (UniProt P78540).
T2 sequence (whole entry): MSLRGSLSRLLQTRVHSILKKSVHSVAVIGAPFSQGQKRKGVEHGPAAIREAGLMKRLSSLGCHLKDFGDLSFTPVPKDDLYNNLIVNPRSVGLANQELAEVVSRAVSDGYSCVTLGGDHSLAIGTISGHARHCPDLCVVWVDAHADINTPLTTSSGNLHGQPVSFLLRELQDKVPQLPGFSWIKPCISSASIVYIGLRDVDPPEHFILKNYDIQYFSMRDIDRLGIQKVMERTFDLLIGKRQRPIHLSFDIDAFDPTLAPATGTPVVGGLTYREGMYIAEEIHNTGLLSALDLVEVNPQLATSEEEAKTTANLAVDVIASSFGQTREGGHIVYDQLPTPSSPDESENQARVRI
Put plainly: in vitro enzyme assay to detect the production of urea directly proportional to the activity of Arginase II. Further: in the data most compounds retested in dose-response had high values. In kind it is functional. As to conditions: 33.3 µM.

Assay [7] concerns the target T3, Proteasome subunit beta (Trypanosoma cruzi) (UniProt O96673).
T3 sequence (whole entry): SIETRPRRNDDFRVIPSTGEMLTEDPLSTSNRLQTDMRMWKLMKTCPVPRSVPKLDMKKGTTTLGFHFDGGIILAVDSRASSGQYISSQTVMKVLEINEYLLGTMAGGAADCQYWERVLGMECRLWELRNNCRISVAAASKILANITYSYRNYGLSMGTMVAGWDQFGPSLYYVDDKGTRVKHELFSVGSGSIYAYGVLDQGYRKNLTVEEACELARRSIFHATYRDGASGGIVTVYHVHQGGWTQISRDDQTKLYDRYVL
Put plainly: Trypanosoma cruzi proteasome chymotrypsin-like activity (TcProtChymo) assay. Further: in the data most compounds retested in dose-response had high values. It is filed as functional. To be noted: 9.37 µM.

The species entered for assay [8] is Homo sapiens. As to the kind of experiment: To identify inhibition of the IFN signalling (Jak-Stat) pathway via expression of an eGFP reporter gene under the control of an IFN-stimulated response element (ISRE) containing MxA promoter. It is filed as functional. To be noted: 30 µM.
Assay [9] has as its target T4, Tyrosyl-tRNA synthetase, putative (Trypanosoma cruzi (strain CL Brener)) (UniProt Q4DSP6).
T4 sequence (whole entry): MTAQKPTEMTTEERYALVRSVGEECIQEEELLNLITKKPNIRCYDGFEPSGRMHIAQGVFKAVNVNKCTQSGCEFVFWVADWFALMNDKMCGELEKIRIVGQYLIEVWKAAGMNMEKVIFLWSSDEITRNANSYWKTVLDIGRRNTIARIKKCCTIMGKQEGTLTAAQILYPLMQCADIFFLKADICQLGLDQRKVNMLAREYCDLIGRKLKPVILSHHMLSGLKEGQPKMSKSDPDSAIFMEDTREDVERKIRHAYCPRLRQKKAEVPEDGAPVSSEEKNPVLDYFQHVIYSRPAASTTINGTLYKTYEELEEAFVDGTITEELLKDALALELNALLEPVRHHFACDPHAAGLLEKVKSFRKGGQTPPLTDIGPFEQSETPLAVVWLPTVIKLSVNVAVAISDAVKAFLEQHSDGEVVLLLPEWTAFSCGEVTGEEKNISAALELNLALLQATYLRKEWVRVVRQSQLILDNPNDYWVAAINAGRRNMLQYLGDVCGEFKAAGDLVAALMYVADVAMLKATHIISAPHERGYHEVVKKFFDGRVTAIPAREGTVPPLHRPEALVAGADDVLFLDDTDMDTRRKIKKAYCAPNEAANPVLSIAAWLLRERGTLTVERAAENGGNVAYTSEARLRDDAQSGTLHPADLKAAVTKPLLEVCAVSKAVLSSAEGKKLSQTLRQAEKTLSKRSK
Put plainly: Trypanosoma cruzi tyrosyl tRNA synthetase (TcYRS) _High Tyrosine SOP. Further: in the data most compounds retested in dose-response had high values. In kind it is functional. To be noted: 30 µM.

Assay [10] deals with T4, Tyrosyl-tRNA synthetase, putative (Trypanosoma cruzi (strain CL Brener)). Put plainly: Trypanosoma cruzi tyrosyl tRNA synthetase (TcYRS) SOP. As to conditions: 30 µM. In kind it is functional.
Assay [11] has as its target Chromo domain-containing protein 1 (Saccharomyces cerevisiae (strain ATCC 204508 / S288c) (Baker's yeast)) (UniProt P32657). As to the kind of experiment: ScCHD-1 Enzyme Inhibition Assay. Further: in the data most compounds retested in dose-response had high values. It is filed as functional. As to conditions: 30 µM.

Each structure is given as a SMILES string. For some of these results: Potency and affinity values are given separately.

Protein translocase subunit SecA (Escherichia coli (strain K12)), sequence (P10408 whole entry): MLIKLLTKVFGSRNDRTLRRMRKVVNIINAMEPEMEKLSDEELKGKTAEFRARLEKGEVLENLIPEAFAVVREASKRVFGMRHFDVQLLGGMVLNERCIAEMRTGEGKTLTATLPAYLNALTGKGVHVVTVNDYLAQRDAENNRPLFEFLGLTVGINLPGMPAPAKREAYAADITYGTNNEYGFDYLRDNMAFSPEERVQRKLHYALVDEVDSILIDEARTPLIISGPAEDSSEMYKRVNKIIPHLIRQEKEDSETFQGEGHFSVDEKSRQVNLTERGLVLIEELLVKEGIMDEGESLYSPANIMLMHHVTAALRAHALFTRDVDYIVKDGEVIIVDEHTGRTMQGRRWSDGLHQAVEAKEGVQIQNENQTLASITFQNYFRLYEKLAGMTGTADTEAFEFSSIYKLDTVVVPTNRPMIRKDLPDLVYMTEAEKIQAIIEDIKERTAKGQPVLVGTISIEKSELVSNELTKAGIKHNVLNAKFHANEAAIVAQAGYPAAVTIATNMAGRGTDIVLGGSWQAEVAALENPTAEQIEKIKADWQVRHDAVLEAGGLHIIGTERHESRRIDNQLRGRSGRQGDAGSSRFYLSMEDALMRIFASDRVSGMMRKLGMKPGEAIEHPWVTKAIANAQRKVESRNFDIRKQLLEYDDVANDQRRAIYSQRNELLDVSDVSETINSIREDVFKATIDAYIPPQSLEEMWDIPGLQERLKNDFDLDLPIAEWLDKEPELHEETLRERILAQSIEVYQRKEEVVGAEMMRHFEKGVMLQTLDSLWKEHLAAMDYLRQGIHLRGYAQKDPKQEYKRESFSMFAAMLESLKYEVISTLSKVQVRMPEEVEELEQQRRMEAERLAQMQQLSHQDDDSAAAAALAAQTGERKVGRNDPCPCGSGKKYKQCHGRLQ
Chromo domain-containing protein 1 (Saccharomyces cerevisiae (strain ATCC 204508 / S288c) (Baker's yeast)), sequence (P32657 whole entry, the tested form may be a part): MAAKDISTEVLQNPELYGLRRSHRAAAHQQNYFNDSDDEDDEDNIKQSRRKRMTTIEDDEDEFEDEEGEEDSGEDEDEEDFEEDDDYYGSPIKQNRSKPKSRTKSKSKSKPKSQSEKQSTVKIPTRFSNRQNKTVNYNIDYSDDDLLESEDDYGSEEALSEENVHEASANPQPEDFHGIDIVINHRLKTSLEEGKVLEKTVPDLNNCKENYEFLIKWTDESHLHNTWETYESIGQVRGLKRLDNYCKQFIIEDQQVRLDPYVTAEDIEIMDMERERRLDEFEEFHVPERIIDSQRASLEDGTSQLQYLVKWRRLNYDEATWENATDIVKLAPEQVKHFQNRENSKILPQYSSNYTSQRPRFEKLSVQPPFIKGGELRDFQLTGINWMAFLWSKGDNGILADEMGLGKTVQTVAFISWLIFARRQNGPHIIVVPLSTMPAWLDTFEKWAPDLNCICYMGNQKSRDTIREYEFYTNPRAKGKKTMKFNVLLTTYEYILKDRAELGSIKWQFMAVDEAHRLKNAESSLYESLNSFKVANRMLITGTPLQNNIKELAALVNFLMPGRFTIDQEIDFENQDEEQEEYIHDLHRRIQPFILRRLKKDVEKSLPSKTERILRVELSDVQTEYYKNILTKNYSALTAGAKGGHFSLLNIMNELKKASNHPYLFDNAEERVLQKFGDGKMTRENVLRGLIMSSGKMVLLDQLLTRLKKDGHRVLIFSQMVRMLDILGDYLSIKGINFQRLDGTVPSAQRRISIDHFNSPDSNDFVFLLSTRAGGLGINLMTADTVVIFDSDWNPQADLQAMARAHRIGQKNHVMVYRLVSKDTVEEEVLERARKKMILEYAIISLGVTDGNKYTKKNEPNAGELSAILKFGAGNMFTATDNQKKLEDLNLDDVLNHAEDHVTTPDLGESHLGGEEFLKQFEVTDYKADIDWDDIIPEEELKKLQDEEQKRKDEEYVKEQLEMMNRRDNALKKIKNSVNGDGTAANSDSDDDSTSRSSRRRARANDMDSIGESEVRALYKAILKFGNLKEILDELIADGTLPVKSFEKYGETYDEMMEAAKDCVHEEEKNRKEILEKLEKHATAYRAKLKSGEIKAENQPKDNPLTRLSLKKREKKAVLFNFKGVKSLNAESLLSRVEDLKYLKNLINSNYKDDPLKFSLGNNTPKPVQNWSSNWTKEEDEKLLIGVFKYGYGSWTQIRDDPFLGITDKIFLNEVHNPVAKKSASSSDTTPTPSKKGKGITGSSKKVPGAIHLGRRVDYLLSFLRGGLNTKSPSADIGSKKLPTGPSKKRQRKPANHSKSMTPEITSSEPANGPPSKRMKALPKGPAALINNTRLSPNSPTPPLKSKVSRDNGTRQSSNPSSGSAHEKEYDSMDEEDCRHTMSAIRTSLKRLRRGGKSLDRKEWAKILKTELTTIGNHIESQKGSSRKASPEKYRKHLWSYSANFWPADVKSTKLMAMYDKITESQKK

Consider `Cc1cnn(CCNCc2ccc(OCc3csc(C)n3)cc2)c1`, for which the Percent Effect in [1] was -7.35%; in assay [2], 0%; in assay [3] it was -1.8%; in assay [4], 8.64%; in [5] it was 10.2%; in [6], -1.04%. The Percent Effect is 8.54% in assay [7]; 11.2% in [8]; 3.83% in assay [9]; 11.1% in assay [10]; -5.91% in assay [11].
For `COc1cc(C(=O)N(Cc2ccc(F)cc2)C2CC2)cc2c1OCCO2`, the Percent Effect is 0.816% in assay [1]; 7.89% in assay [2]; 1.68% in assay [3]; -4.56% in assay [4]; 2.43% in assay [5]; 3.55% in assay [6]. The Percent Effect in assay [7] was 21.2%; in [8] it was 36.9%; in assay [9] it was 3.19%; in assay [10], 13%; in [11], -3.44%.
On to `CCc1cc(N2CCCNCC2)n2nc(C)c(C)c2n1`, for which the Percent Effect in [1] was -1.91%; in assay [2], 8%; in assay [3] it was 2.19%; in [4], 2.6%; in assay [5], -3.41%; in assay [6] it was 3.65%. Moreover, the Percent Effect in assay [7] was 16%; in [8], 12.2%; in assay [9], 1.64%; in assay [10], 11.1%; in assay [11], -6.23%.
For `O=C(C1CCOCC1)N1C[C@@H]2[C@@H](C1)OCC(=O)N2CC1CC1`, the Percent Effect in assay [1] was -1.53%; in assay [2], -192%; in [3] it was 0.601%; in assay [4] it was -6.86%; in [5], -19.1%; in assay [6], 0.319%. Moreover, the Percent Effect is 19.2% in [7]; -0.484% in assay [8]; -222% in [9]; -451% in assay [10]; -3.21% in assay [11].
In the case of `Cc1noc([C@H]2C[C@H]3OCC[C@H]3N(S(=O)(=O)C3CC3)C2)n1`, the Percent Effect in [1] was 0.988%; in [2], 11%; in assay [3], -4.86%; in assay [4], 7.79%; in assay [5], -1.19%; in assay [6] it was -1.6%. Also, the Percent Effect in [7] is 16.7%; in assay [8], 3.43%; in [9], 9.38%; in [10], 18.5%; in assay [11], -0.433%.
Turning to `Cc1nnc2n1CCN(Cc1csc(Cc3ccccc3)n1)C2`, the Percent Effect in [1] is -5.45%; in assay [2], 5.41%; in assay [3] it was -7.1%; in assay [4] it was 3.42%; in [5] it was 3.25%; in [6] it was 4.62%. For the same compound, the Percent Effect in [7] is 3.41%; in assay [8] it was 8.73%; in [9], 8.91%; in [10], 15.8%; in assay [11], -1.48%.
As for `O=C(Cc1ccccc1F)N1CCN(C(=O)c2ccoc2)CC1`, the Percent Effect is -1.97% in assay [1]; 7.89% in [2]; 7.43% in assay [3]; -1.79% in [4]; -2.04% in assay [5]; -23.7% in [6]. For the same compound, the Percent Effect is 22.5% in [7]; -4.65% in assay [8]; 9.57% in [9]; 18.2% in assay [10]; -2.49% in assay [11].
Turning to `CSCCCN1CCn2nc(CNC(C)=O)cc2C1`, the Percent Effect in assay [1] was -4.2%; in [2], 0%; in assay [3] it was 6.86%; in [4], 4.06%; in [5] it was -7.05%; in assay [6], -0.455%. Besides, the Percent Effect in assay [7] was 8.16%; in [8] it was 27.3%; in [9], -1.07%; in [10], -2.5%; in assay [11], -4.5%.
Turning to `Cn1cnc2c1CCN(Cc1nc(COc3ccc(F)cc3)no1)C2`, the Percent Effect was -9.01% in assay [1]; 7.89% in assay [2]; 3.1% in assay [3]; 1.46% in [4]; -5.7% in assay [5]; 1.44% in [6]. The Percent Effect was 7.19% in [7]; 10.3% in assay [8]; 0.493% in assay [9]; -6.17% in [10]; -0.821% in assay [11].
With `CCn1c(CN2CCC(O)(C(=O)OC)CC2)nc2c(F)cccc21`, the Percent Effect was -3.73% in assay [1]; -44.7% in assay [2]; -3.77% in [3]; 0.565% in assay [4]; 8.27% in [5]; -3.06% in [6]. For the same compound, the Percent Effect in assay [7] was 7.85%; in assay [8], 11.3%; in assay [9], 5.39%; in assay [10], 9.76%; in assay [11] it was -12.4%.
As for `CN(CCC(F)(F)F)C(=O)C1CCCN1C(=O)OC(C)(C)C` (stereo unspecified), the Percent Effect was -3.42% in [1]; 2.74% in assay [2]; 0.924% in [3]; -4.88% in assay [4]; 2.15% in assay [5]; 2.27% in assay [6]. Also, the Percent Effect in assay [7] is -2.31%; in assay [8] it was -3.94%; in assay [9], 3.23%; in assay [10], 2.5%; in assay [11] it was -0.543%.

The values above are taken from ChEMBL document CHEMBL3988442, “University of Dundee, Small-Polar-MMV Screening Library” (2021).
